Inconclusive results are not listed. Entries that show only a call come without a potency. Activity calls are given as the source filed them. The call rests on the fitted dose curve; in most records, active means well fitted inhibition curve with a large enough effect; inconclusive means small, poorly fitted or top-dose-only effect; inactive means flat fitted curve, though single readings scatter.

The target of this test is Phospholipid hydroperoxide glutathione peroxidase GPX4 (Homo sapiens) (UniProt P36969). Kind of test: Primary qHTS Assay for Inhibitors of Recombinant Selenoprotein Glutathione Peroxidase 4 (GPX4) (AID 1845192). Further: nearly all actives have a fitted effect of over 65% in size. Particulars: recombinant GPX4, GR-coupled NADPH fluorescence, 15 min; series mostly up to 50 µM. The method, boiled down: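 Steps: GPX4 plus compound, 30 min RT; add GR/GSH/NADPH master mix; start with cumene hydroperoxide; read 340/450 nm fluorescence at 0 and 15 min. Finals were 200 nM GPX4, 1 mM GSH, 0.5 mM CHP, 0.5 mM NADPH, 100 nM GR.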
Chain of Phospholipid hydroperoxide glutathione peroxidase GPX4 (Homo sapiens) (P36969 whole entry, looked up): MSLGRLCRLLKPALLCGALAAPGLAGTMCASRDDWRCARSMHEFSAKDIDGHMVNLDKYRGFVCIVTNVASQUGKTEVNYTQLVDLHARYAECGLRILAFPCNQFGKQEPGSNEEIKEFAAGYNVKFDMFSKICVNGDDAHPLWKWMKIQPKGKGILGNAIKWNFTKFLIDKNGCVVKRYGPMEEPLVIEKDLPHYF
Take `CN[C@@H]1[C@@H](O)[C@@H](O[C@@H]2[C@@H](O)[C@H](O[C@H]3O[C@@H]([C@@H](C)NC)CC[C@H]3N)[C@@H](N)C[C@H]2N)OC[C@]1(C)O`: the Potency entry is “inactive”.
Regarding `CNCCN(C)Cc1cn[nH]c1-c1ccc(OC2CC(OCCC3CCOCC3)C2)cc1` (centres undefined), the Potency entry is “inactive”.
The value for `O=C(c1ccc(F)c(F)c1Nc1ccc(I)cc1F)N1CC(O)([C@@H]2CCCCN2)C1` was “inactive”; that for `CCNC(=O)[C@@H]1CCCN1C(=O)[C@H](CCCN=C(N)N)NC(=O)[C@H](CC(C)C)NC(=O)[C@@H](CC(C)C)NC(=O)[C@H](Cc1ccc(O)cc1)NC(=O)[C@H](CO)NC(=O)[C@H](Cc1c[nH]c2ccccc12)NC(=O)[C@H](Cc1cnc[nH]1)NC(=O)[C@@H]1CCC(=O)N1` was “inactive”.
The value for `CC(CCC1(O)OC2CC3C4CC=C5CC(O[C@@H]6O[C@H](CO)[C@@H](O[C@@H]7O[C@H](CO)[C@@H](O)[C@H](O)[C@H]7O)[C@H](O)[C@H]6O[C@@H]6O[C@@H](C)[C@H](O)[C@@H](O)[C@H]6O)CCC5(C)C4CCC3(C)C2C1C)CO[C@@H]1O[C@H](CO)[C@@H](O)[C@H](O)[C@H]1O` (some centres undefined) was “inactive”; that for `CC1(CO)CCCC2(C)C1C(OC(=O)c1ccccc1)C=C1C(=O)OCC12O` (centres undefined) was “inactive”.
The value for `Cn1c(NC[C@@H](N)Cc2ccccc2)nc(-c2ccncc2)c(-c2ccc3ccccc3c2)c1=O` was “inactive”.
As for `COc1ccc(NS(=O)(=O)c2sc3ccc(Cl)cc3c2C)cc1N1CCNCC1`, the Potency result is “inactive”.
The value for `CCCCc1nc(Cl)c(CO)n1Cc1ccc(-c2ccccc2-c2nnn[nH]2)cc1` was “inactive”.

(Values after PubChem BioAssay (NCATS).)
